Results taken from PubChem BioAssay (NCI).
Compounds without any hit were thinned out: in the full panel of roughly 83,000, 20% have a hit.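 Percent growth is the endpoint: 0 to 100 indicates growth inhibition (40 means 60% inhibition), 0 means no net growth, and negative values indicate cell death.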 Calls of active or inactive are those of the source. Rule for the calls: active = growth percent below 10; inactive = the rest.

How the values were obtained:
Experiment in all cases: NCI-60 one-dose screen, 48 h (100 = growth as untreated, 0 = no growth, -100 = all killed)
Settings in all cases: 10 µM unless noted
DU-145 prostate = test system: DU-145 prostate
K-562 leukemia = test system: K-562 leukemia
MALME-3M melanoma = test system: MALME-3M melanoma
MDA-MB-231 breast = test system: MDA-MB-231 breast
RXF 393 renal = test system: RXF 393 renal
SF-268 CNS = test system: SF-268 CNS
SF-295 CNS = test system: SF-295 CNS
SF-539 CNS = test system: SF-539 CNS
UACC-257 melanoma = test system: UACC-257 melanoma
M14 melanoma = test system: M14 melanoma
HCT-15 colon = test system: HCT-15 colon
HT29 colon = test system: HT29 colon
SNB-75 CNS = test system: SNB-75 CNS
SNB-19 CNS = test system: SNB-19 CNS
U251 CNS = test system: U251 CNS
PC-3 prostate = test system: PC-3 prostate
SK-MEL-5 melanoma = test system: SK-MEL-5 melanoma
UACC-62 melanoma = test system: UACC-62 melanoma
LOX IMVI melanoma = test system: LOX IMVI melanoma
SK-MEL-28 melanoma = test system: SK-MEL-28 melanoma

Measured: growth

CCC1(C2CCCC2)NC(=O)NC1=O (stereo not given)
inactive: DU-145 prostate 101% | K-562 leukemia 102% | MALME-3M melanoma 97.5% | MDA-MB-231 breast 95.6% | RXF 393 renal 97.2% | SF-268 CNS 95.8% | SF-295 CNS 111% | SF-539 CNS 86.3% | UACC-257 melanoma 105% | M14 melanoma 102% | HCT-15 colon 92.3% | HT29 colon 94.6% | SNB-75 CNS 93.9% | SNB-19 CNS 98.5% | U251 CNS 106% | PC-3 prostate 101% | SK-MEL-5 melanoma 101% | UACC-62 melanoma 99.7% | LOX IMVI melanoma 79.7% | SK-MEL-28 melanoma 98.4%

O=C1Nc2ccccc2/C1=C/c1cn(C(=O)c2c(Cl)cccc2Cl)c2ccccc12
inactive: DU-145 prostate 59.3% | K-562 leukemia 45.7% | MALME-3M melanoma 117% | MDA-MB-231 breast 55.1% | SF-268 CNS 56.6% | SF-295 CNS 44.5% | SF-539 CNS 67.4% | UACC-257 melanoma 79.2% | M14 melanoma 66.2% | HCT-15 colon 31% | HT29 colon 69.7% | SNB-75 CNS 54.7% | SNB-19 CNS 68.7% | U251 CNS 35.8% | PC-3 prostate 41.7% | SK-MEL-5 melanoma 63.1% | UACC-62 melanoma 36.7% | LOX IMVI melanoma 48.4% | SK-MEL-28 melanoma 81.5%
active: RXF 393 renal -4.11%

CC1=C(SCCC(=O)OC(C[Se]C2=C(C)C(=O)c3ccccc3C2=O)C(=O)NCCCCCC(=O)OCc2ccccc2)C(=O)c2ccccc2C1=O (stereo not given)
inactive: DU-145 prostate 39.1% | K-562 leukemia 21.6% | MALME-3M melanoma 45.6% | MDA-MB-231 breast 59% | RXF 393 renal 57.8% | SF-268 CNS 48.8% | UACC-257 melanoma 45.4% | HCT-15 colon 56.5% | HT29 colon 25.9% | SNB-75 CNS 55.5% | SNB-19 CNS 38.6% | U251 CNS 22.9% | PC-3 prostate 11.4% | UACC-62 melanoma 65.2% | LOX IMVI melanoma 39.7% | SK-MEL-28 melanoma 53.6%
active: SF-295 CNS -7.98% | SF-539 CNS 9.31% | M14 melanoma -1.57% | SK-MEL-5 melanoma 8.74%

CCN1C(=O)N(CC)C2Nn3c(s/c(=C\c4ccc(Cl)cc4Cl)c3=O)=NC21 (stereo not given)
inactive: DU-145 prostate 24.2% | K-562 leukemia 11.4% | MALME-3M melanoma 75.6% | MDA-MB-231 breast 27.3% | RXF 393 renal 43% | SF-268 CNS 64.6% | SF-295 CNS 26.5% | SF-539 CNS 13.1% | UACC-257 melanoma 83.9% | M14 melanoma 26% | HCT-15 colon 22.4% | HT29 colon 79.3% | SNB-75 CNS 42.6% | SNB-19 CNS 48.6% | U251 CNS 26.3% | PC-3 prostate 33.6% | SK-MEL-5 melanoma 24.5% | UACC-62 melanoma 41.1% | LOX IMVI melanoma 42.9% | SK-MEL-28 melanoma 45.2%

c1c[nH]c(CNC2CCCCC2)c1
inactive: DU-145 prostate 106% | K-562 leukemia 103% | MALME-3M melanoma 106% | MDA-MB-231 breast 129% | RXF 393 renal 119% | SF-268 CNS 101% | SF-295 CNS 105% | SF-539 CNS 114% | UACC-257 melanoma 119% | M14 melanoma 104% | HCT-15 colon 104% | HT29 colon 105% | SNB-75 CNS 108% | SNB-19 CNS 119% | U251 CNS 102% | PC-3 prostate 81.6% | SK-MEL-5 melanoma 118% | UACC-62 melanoma 110% | LOX IMVI melanoma 89.7% | SK-MEL-28 melanoma 120%

N#C/C(=C/C=C/c1cccc(Cl)c1)S(=O)c1ccccc1 (stereo not given)
active: DU-145 prostate -92.6% | K-562 leukemia 2.14% | MALME-3M melanoma -41.5% | MDA-MB-231 breast -57.6% | RXF 393 renal -87.6% | SF-268 CNS -59.2% | SF-295 CNS -28.9% | SF-539 CNS -50.3% | UACC-257 melanoma -46.8% | M14 melanoma -52.6% | HCT-15 colon -69.4% | HT29 colon -35.9% | SNB-75 CNS -28% | SNB-19 CNS -53% | U251 CNS -89.6% | PC-3 prostate -55.5% | SK-MEL-5 melanoma -70.5% | UACC-62 melanoma -74.2% | LOX IMVI melanoma -85.3% | SK-MEL-28 melanoma -61.1%

c1cc2ccc3cc2cc1CNCCOCCNCc1ccc2ccc(cc2c1)CNCCOCCNC3
inactive: SF-295 CNS 14.5% | UACC-257 melanoma 25.5% | M14 melanoma 89.6% | HCT-15 colon 96.7%
active: DU-145 prostate -29.3% | K-562 leukemia 6.81% | MALME-3M melanoma -64.5% | MDA-MB-231 breast -53.8% | RXF 393 renal -40.1% | SF-268 CNS -55.5% | SF-539 CNS -53.4% | HT29 colon -34.3% | SNB-75 CNS -98.7% | SNB-19 CNS -21.8% | U251 CNS -20.4% | PC-3 prostate -38.1% | SK-MEL-5 melanoma 1.54% | UACC-62 melanoma -52.8% | LOX IMVI melanoma -25.3% | SK-MEL-28 melanoma -8.69%

COc1ccc2oc3c(C)c4c(c(C)c3c2c1)C(=O)N(Cc1ccccc1)C4=O
inactive: DU-145 prostate 97.1% | K-562 leukemia 92.3% | MALME-3M melanoma 92.5% | MDA-MB-231 breast 90.3% | RXF 393 renal 99% | SF-268 CNS 87.8% | SF-295 CNS 101% | SF-539 CNS 89.7% | UACC-257 melanoma 105% | M14 melanoma 92.9% | HCT-15 colon 101% | HT29 colon 96.1% | SNB-75 CNS 85.9% | SNB-19 CNS 95.1% | U251 CNS 83.5% | PC-3 prostate 85.5% | SK-MEL-5 melanoma 99.6% | UACC-62 melanoma 92.5% | LOX IMVI melanoma 94% | SK-MEL-28 melanoma 103%

Cc1ccc(NCCN(C)C)c2c(=O)c3ccccc3sc12
inactive: DU-145 prostate 23.8% | K-562 leukemia 21.3% | MALME-3M melanoma 76.4% | MDA-MB-231 breast 24.3% | SF-268 CNS 17.1% | SF-295 CNS 29.4% | SF-539 CNS 30.8% | SNB-75 CNS 41.2% | SNB-19 CNS 20.2% | U251 CNS 10.8% | PC-3 prostate 36.2%
active: RXF 393 renal 2.41% | UACC-257 melanoma 1.5% | M14 melanoma 5.06% | HCT-15 colon 6.89% | HT29 colon -38.3% | SK-MEL-5 melanoma -73.6% | UACC-62 melanoma -5.6% | LOX IMVI melanoma -41.6% | SK-MEL-28 melanoma 2.84%

O=C1OC(c2nc3ccccc3s2)=C/C1=C\c1ccc(O)cc1
inactive: DU-145 prostate 111% | K-562 leukemia 102% | MALME-3M melanoma 100% | MDA-MB-231 breast 87.2% | RXF 393 renal 119% | SF-268 CNS 100% | SF-295 CNS 101% | SF-539 CNS 93% | UACC-257 melanoma 114% | M14 melanoma 105% | HCT-15 colon 111% | HT29 colon 99.5% | SNB-75 CNS 92.7% | SNB-19 CNS 97.2% | U251 CNS 107% | PC-3 prostate 88.8% | SK-MEL-5 melanoma 104% | UACC-62 melanoma 89.1% | LOX IMVI melanoma 94.3% | SK-MEL-28 melanoma 107%

CC1(C)OC2C(CO[Si](C)(C)C(C)(C)C)OC(n3c(I)c(C#C[Si](C)(C)C)c(=O)[nH]c3=O)C2O1 (stereo not given)
inactive: DU-145 prostate 107% | K-562 leukemia 67.5% | MALME-3M melanoma 109% | MDA-MB-231 breast 98% | SF-268 CNS 108% | SF-295 CNS 140% | SF-539 CNS 105% | UACC-257 melanoma 91.3% | M14 melanoma 106% | HCT-15 colon 93% | SNB-19 CNS 105% | U251 CNS 88.4% | PC-3 prostate 91.4% | SK-MEL-5 melanoma 95.9% | UACC-62 melanoma 92.8% | LOX IMVI melanoma 86.6%
active: RXF 393 renal -32.9% | HT29 colon -32.6% | SNB-75 CNS -71.4% | SK-MEL-28 melanoma -53.9%

CC/C=C\CCC/C=C1/C(=O)C=C[C@@H]1C/C=C\CCCC(=O)O
inactive: DU-145 prostate 83.9% | MALME-3M melanoma 92% | MDA-MB-231 breast 44.1% | RXF 393 renal 108% | SF-268 CNS 89% | SF-295 CNS 82.9% | SF-539 CNS 103% | UACC-257 melanoma 72.3% | M14 melanoma 54.6% | HCT-15 colon 53.7% | HT29 colon 31.9% | SNB-75 CNS 86.5% | SNB-19 CNS 69.2% | U251 CNS 39.8% | PC-3 prostate 57.6% | SK-MEL-5 melanoma 16.9% | UACC-62 melanoma 15.6% | SK-MEL-28 melanoma 87.1%
active: K-562 leukemia 7.87% | LOX IMVI melanoma 0.644%

O=C1CCc2c(sc3[nH]c(=S)n(-c4ccc(OC(F)(F)F)cc4)c(=O)c23)C1
inactive: DU-145 prostate 81.2% | K-562 leukemia 18% | MALME-3M melanoma 68% | MDA-MB-231 breast 61.4% | RXF 393 renal 37.3% | SF-268 CNS 25.6% | SF-295 CNS 17.2% | SF-539 CNS 19% | UACC-257 melanoma 85.9% | M14 melanoma 59.6% | HCT-15 colon 40.4% | HT29 colon 104% | SNB-75 CNS 27.4% | SNB-19 CNS 17.1% | U251 CNS 21.6% | PC-3 prostate 16.1% | SK-MEL-5 melanoma 22.6% | UACC-62 melanoma 10.8% | LOX IMVI melanoma 20.6% | SK-MEL-28 melanoma 43.2%

Cc1cccc(Cc2cnc(NC(=O)c3ccc4nnsc4c3)s2)c1
inactive: DU-145 prostate 74% | K-562 leukemia 39.4% | MALME-3M melanoma 95.3% | MDA-MB-231 breast 111% | RXF 393 renal 97.5% | SF-268 CNS 89.9% | SF-295 CNS 93.7% | SF-539 CNS 91% | UACC-257 melanoma 95.4% | M14 melanoma 64.6% | HCT-15 colon 68.6% | HT29 colon 82.8% | SNB-75 CNS 105% | SNB-19 CNS 96.1% | U251 CNS 88.7% | PC-3 prostate 66.1% | SK-MEL-5 melanoma 97.3% | UACC-62 melanoma 35.3% | LOX IMVI melanoma 34.6% | SK-MEL-28 melanoma 103%

C[C@@H]1N=C(c2ccc3ccccc3n2)Nc2nc3ccccn3c2C1=O
inactive: DU-145 prostate 107% | K-562 leukemia 102% | MALME-3M melanoma 92.4% | MDA-MB-231 breast 79.4% | RXF 393 renal 119% | SF-268 CNS 101% | SF-295 CNS 90.4% | SF-539 CNS 86.7% | UACC-257 melanoma 117% | M14 melanoma 105% | HCT-15 colon 86.8% | HT29 colon 115% | SNB-75 CNS 84.7% | SNB-19 CNS 91.2% | U251 CNS 106% | PC-3 prostate 96.8% | SK-MEL-5 melanoma 94.3% | UACC-62 melanoma 90.1% | LOX IMVI melanoma 93% | SK-MEL-28 melanoma 112%
